Tb PYK inh – blocks Trypanosoma brucei pyruvate kinase | Q57TT1 | TbPYK enzyme, Kinase-Glo Plus ATP luminescence, 45 min | Potency, µM (series often up to 76.8 µM), inactives show at the highest dose activity, negative = inhibition, most hits filed as inhibitors | 410,000 compounds, 0.12% hits | AID 624173; note: potency is the fitted concentration of half-maximal effect; % is set by controls: 0 for no effect and ±100 for the full control effect; nearly all actives have a fitted effect of over 50% in size
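Readout: single end-point luminescence (Kinase-Glo Plus, 10 min). Reaction conditions were TbPYK/substrate plus 130 uM ADP, 45 min at RT, pH 7.2 TEA buffer. No-enzyme wells served as controls, and data were normalized before concentration-response fitting.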
RE007 growth inh – less growth of the S. pombe RE007 Vpr strain; Potency, µM (titrated, usually from 92.2 µM), for the others: at the top dose activity change, negative = less growth, actives largely listed as inhibitors; 360,000 compounds, 0.21% hits; S. pombe RE007 Vpr strain, BacTiter-Glo ATP luminescence, 24 h; active = well fitted falling curve with a large enough effect; inconclusive = small, poorly fitted or top-dose-only effect; inactive = no such curve, though single readings can be large or run the other way; note: potency is the fitted concentration of half-maximal effect; % is set by controls: 0 for no effect and ±100 for the full control effect; nearly all actives have a fitted effect of over 50% in size
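Fission yeast RE007 carrying one integrated HIV-1 vpr copy, seeded at OD 0.01 in PMG+AL medium with 23 nL pinned compound. Grown 24 h at 30 degrees; viability read by BacTiter-Glo luminescence after 5 min.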
Giardia FBPA inh – inhibitors of Giardia lamblia fructose-1,6-bisphosphate aldolase. 290,000 compounds, 0.71% hits. purified Giardia FBPA. A8B2U2. Potency, µM (highest dose often 59.6 µM), inactives show at the top dose activity, negative = inhibition, most hits filed as inhibitors; note: potency is the fitted concentration of half-maximal effect; % is set by controls: 0 for no effect and ±100 for the full control effect; nearly all actives have a fitted effect of over 55% in size
Target sequence (A8B2U2 whole entry, looked up): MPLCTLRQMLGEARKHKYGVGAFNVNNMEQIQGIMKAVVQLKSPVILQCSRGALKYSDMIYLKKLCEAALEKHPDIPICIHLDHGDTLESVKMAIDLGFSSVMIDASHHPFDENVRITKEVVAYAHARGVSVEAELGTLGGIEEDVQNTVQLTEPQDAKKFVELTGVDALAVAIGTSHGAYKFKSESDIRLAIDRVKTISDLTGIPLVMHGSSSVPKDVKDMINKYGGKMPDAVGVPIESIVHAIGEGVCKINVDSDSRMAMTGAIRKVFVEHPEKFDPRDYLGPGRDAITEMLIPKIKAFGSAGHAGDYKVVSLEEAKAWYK
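Giardia FBPA (40 nM reagent) was preincubated 10 min at RT with compound (up to 57.5 uM final), then substrate plus GAPDH/TPI/NAD/arsenate coupling system with diaphorase/resazurin was added; resorufin fluorescence (525/598 nm) was read after 20 min.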
CHX counter – counter-screen hit for Shiga toxin inhibitors, cycloheximide. cell reporter, cycloheximide protein synthesis inhibition counterscreen. max response, %. 300,000 compounds, 12% hits. AID 2314; in the data active = max response mostly above about 13%, no sharp cut-off; inactive = mostly below about 14%; note: read at 38.3 µM for the half of the compounds with a filed dose; 0% is about no effect
LmPK inhibitor – inhibitors of Leishmania mexicana pyruvate kinase; purified LmPK, Kinase-Glo ATP luminescence, 1 h; 290,000 compounds, 0.37% hits; Potency, µM (titrated, usually from 57.5 µM), for the others: at the top dose activity change, negative = inhibition, hits mostly inhibitors; AID 1721; Q27686; note: potency is the fitted concentration of half-maximal effect; % is set by controls: 0 for no effect and ±100 for the full control effect
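qHTS format; LmPK 0.1 nM; substrates PEP 0.5 mM and ADP 0.1 mM. One-hour room-temperature incubation, then coupled luciferase luminescence; 0.5 nM enzyme wells mark activation.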
Shiga inhibitor – Shiga toxin inhibition | Vero cells, Shiga toxin protein synthesis inhibition reporter | inhibition, % at 38.7 µM | 290,000 compounds, 9.2% hits; in the data active = inhibition mostly above about 28%, no sharp cut-off; inactive = mostly below about 43%; note: 0% is about no effect
Numbers without * were called inactive; ? = inconclusive; . = not tested or not shown; + = active, no number; [ ] = remark or other dose. Shown is part of a subset that was picked to be rich in hits. Unless noted, calls come from the whole dose curve; as a rule, active = well fitted curve in the direction sought with a large enough effect; inconclusive = small, poorly fitted or top-dose-only effect, or another doubt; inactive = no such curve, though single readings can be large; an effect the other way counts as inactive or inconclusive.

SMILES	Tb PYK inh	RE007 growth inh	Giardia FBPA inh	CHX counter	LmPK inhibitor	Shiga inhibitor
Cc1ccccc1-n1c(O)c(/C=N/Nc2nc3c(c(=O)n(C)c(=O)n3C)n2C)c(=O)[nH]c1=S	-25%	10%	2%	-2	-3%	-3
CCN(Cc1ccccc1)Cc1c(O)ccc2c(=O)c(-c3ccccc3Cl)c(C(F)(F)F)oc12	1%	.	.	.	.	.
COc1ccc2oc(=O)c(C(=O)N3CCN(C(=O)c4ccccc4)CC3)cc2c1	4%	2%	0%	-3	-4%	-10
CCCCCCCCCCCCC/C=C/[C@@H](O)[C@@H](N)COP(=O)([O-])OCC[N+](C)(C)C	.	.	13%	.	.	.
Cc1ccc(CSc2nc3cccnc3n2Cc2ccc(C(=O)NCCc3cccs3)cc2)cc1	4%	.	.	.	.	.
COc1ccc2c(c1)c(/C=N/Nc1ccc(C(=O)O)cc1)c(C)n2C	-11%	-8%	-19%	43*	-3%	70*
CN(C)C=Nc1ncc2c([nH]c3ccccc32)c1C#N	-2%	-18%	-7%	50*	-3%	36
COc1ccc(OC)c(N/C=C/C(=O)c2ccccc2)c1	?	-16%	-1%	-3	?	-37
O=c1oc2ccccc2nc1/C=C(O)/C=C\c1ccccc1	-13%	?	-15%	36*	2%	47*
COc1c(OC(C)=O)ccc(/C=C/c2ccc3cccc(OCc4ccccc4)c3n2)c1[N+](=O)[O-]	3%	-4%	-1%	35*	2%	53*
O=C(O)CCn1c2ccccc2c2nc3ccccc3nc21	-5%	6%	18%	19*	2%	58*
COc1ccccc1C(=O)Nc1nc2ccc(S(C)(=O)=O)cc2s1	-5%	-5%	5%	17*	1%	+
Cc1ccc(Nc2ncnc3c2cnn3C)cc1	-7%	2%	-14%	27*	-2%	61*
Cc1ccc2c(c1)[C@H]1[C@H](CO2)[C@H](c2ccccc2)[C@]2(C)C(=O)N(C)CC(=O)N12	2%	23%	.	.	.	.
COc1ccc(OCC(=O)Nc2ccc3nc(C)sc3c2)cc1	-13%	-29%	6%	-3	2%	-11
O=C(O)CCSc1ccccn1	-15%	-17%	1%	-3	0%	-1
COc1ccc(NC(C)=[N+](C)CCNS(=O)(=O)c2ccc(Cl)cc2)cc1Cl	-4%	6%	-6%	16*	-9%	21
CC(C)c1cc(C(=O)NCc2ccco2)no1	-10%	-2%	5%	42*	3%	66*
Cc1ccc(NC(=O)Nc2nnc(-c3ccccc3)o2)cc1	-3%	-15%	7%	51*	1%	77*
CCc1ccccc1NC(=O)c1ccc2[nH]c(C)c(C)c2c1	-1%	.	.	.	.	.
Cc1cccc(NC(=O)CCS(=O)(=O)c2ccc3c(c2)n(C)c(=O)c(=O)n3C)c1C	4%	.	.	.	.	.
Cc1cc(C)cc(OCC(=O)N2CCN(c3ncccn3)CC2)c1	5%	-28%	.	.	.	.
CC(C)(C)c1ccc(/C=C/C(=O)Nc2cccnc2)cc1	6%	-14%	0%	29*	-2%	70*
Cc1cc(/C([O-])=C(/C(=S)Nc2ccccc2)[n+]2ccccc2)c(C)n1-c1ccccc1	-9%	-9%	-30%	29*	-6%	44
Cc1ccc(N2C(=O)C3C(C2=O)C(C(=O)c2ccc(Cl)cc2)N2CCCC32)cc1 (configuration not stated)	3%	-19%	-5%	14	8%	16
SMILES	Tb PYK inh	RE007 growth inh	Giardia FBPA inh	CHX counter	LmPK inhibitor	Shiga inhibitor
CCS(=O)(=O)/N=C(\N)c1ccccc1	-1%	-4%	8%	30*	2%	22
Cc1cc(C)cc(NC(=O)C2CCCN(c3ncccn3)C2)c1 (configuration not stated)	-5%	4%	.	11*	0%	2
Fc1ccccc1-c1nnc2ccc3ccccc3n12	3%	-10%	-15%	-4	5%	.
C/C(=N/NC(=O)c1cccs1)c1ccc(NC(=O)COc2ccc(Cl)cc2Cl)cc1	2%	-9%	3%	33*	1%	94*
COc1cccc(C(=O)/C=C/c2ccc(OCC#N)c(OC)c2)c1	-8%	-20%	-6%	39*	0%	16*
O=C1CCN(Cc2ccccc2)C=C1c1ccc(Br)cc1	-1%	-17%	.	.	.	.
Cc1ccc(CN2CCN(CCCn3cccn3)CC2CCO)cc1 (configuration not stated)	-4%	6%	0%	-3	9%	-7
O=C(c1cnc2ccc3ccccc3c2c1)c1cc(F)ccc1O	-2%	-18%	-24%	46*	4%	69*
Cc1ccc(C(=O)O/N=C(\N)c2ccccn2)cc1	?	?	6%	-18	14µM*	-30
Cn1nnnc1SCC(=O)c1ccc2c(c1)OCCO2	-5%	6%	7%	38*	-1%	97*
O=C(NCc1ccccc1Cl)NCc1ccccc1Cl	-1%	6%	2%	1	4%	-3
COCc1ccc([C@@H]2C[C@H]3CN(Cc4ccccc4C)C(=O)[C@]34CCCN24)o1	-3%	5%	0%	21*	2%	32*
COc1ccc(N=C2S/C(=C\c3cc(C)n(C)c3C)C(=O)N2C)cc1	-14%	-4%	-15%	-1	-3%	-13
CCOCCCNC(=O)/C=C1\Sc2ccccc2N(Cc2ccccc2F)C1=O	-7%	4%	1%	32*	8%	131*
CN(C(=O)COC(=O)c1cc2ccccc2cc1O)C1CCCCC1	-19%	?	.	.	.	.
Cc1ccccc1OCC(=O)Nc1cccc(N(C)S(C)(=O)=O)c1	3%	5%	-4%	15*	-8%	+
COc1cccc(CC2(CO)CCCN(C/C=C/c3ccccc3OC)C2)c1 (configuration not stated)	-5%	9%	10%	-5	2%	-2
CCOC(=O)C1(C)CCCN1C(=O)c1ccc(F)c(Cl)c1 (configuration not stated)	9%	1%[18.4 µM]	.	.	.	.
Cc1ccc(NC(=O)c2cc(C)on2)cc1	0%	-4%	1%	56*	-14%	62
O=C(NCc1ccncc1)C1COc2ccccc2O1 (configuration not stated)	-1%	-7%	5%	-4	-4%	-13
COc1ccc(/C=N/N2C(=O)CN(C(=O)c3ccccc3)C2c2ccc(OC)cc2)cc1 (configuration not stated)	1%	3%	-1%	-3	3%	3
C=CCn1cc(/C=N/Nc2nc3ccccc3[nH]2)c2ccccc21	-22%	-23%	4%	40*	0%	74*
CCOC(=O)c1c(/N=C/c2ccc(OC)cc2O)sc2c1CCN(C)C2	-13%	2%	?	3	-5%	22
CCOc1ccc2nc(COC(=O)c3cccs3)c(C(=O)c3ccccc3)[n+]([O-])c2c1	-5%	8%	6%	-1	3%	22
CCOC(=O)N[C@H](Cc1c[nH]c2ccccc12)C(=O)Nc1cccc(Cl)c1	1%	.	.	.	.	.

Bioassay records deposited in PubChem BioAssay by National Center for Advancing Translational Sciences (NCATS).
